Targets with a hit are over-represented here; the source holds about 8,800 in all. About 0.5% of all pairs of compound and target were hits. Unmarked numbers belong to inactive results.
How the values were obtained:
Experiment in all cases: log2 fold change, soluble protein after heating vs DMSO (PISA); higher = thermal stabilisation; K562 lysate, 10 uM; active = over 0.2 and 3.5 SD of the protein, either way, in both replicates (recomputed)
erlotinib = compound: C#Cc1cccc(Nc2ncnc3cc(OCCOC)c(OCCOC)cc23)c1 [erlotinib]
Procedure, shortened: (§1)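 K562 pellets were dounce-homogenised in PBS pH 7.4 containing 1 mM MgCl2, and the crude extract, at 1 mg/mL protein, was exposed to 10 μM compound for 30 min. Aliquots were heated for 3 min across 48°C-58°C, pooled, brought to 0.5% NP-40 at 4°C and spun at 21,000xg for 90 min, with the supernatant taken as soluble protein. TMTpro 16plex LC-MS/MS with equalised channel sums quantified that protein. Values are log-two fold changes in thermal stability relative to solvent controls, taken from duplicates.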

[1] = compound: C/C(=N\NC(=O)C1=CC(=CC=C1)S(=O)(=O)N2CCOCC2)/C3=C(C=CC(=C3)Cl)O
Procedure, shortened: as §1

[2] = compound: C1=CC(=CC=C1C2=NC3=C(N2)C=C(C=C3)C(=O)N)OC4=CC=C(C=C4)Cl
Procedure, shortened: as §1

[3] = compound: C1=CC2=C(C=CC(=C2)/C=C\3/C(=O)NC(=NCC4=CC=CS4)S3)N=C1
Procedure, shortened: as §1

[4] = compound: C1=CC2=NC=CN=C2C=C1/C=C/3\C(=O)NC(=O)S3
Procedure, shortened: as §1

[5] = compound: C1=CC=C(C=C1)C2=NC(=C(N2)C3=CC=NC=C3)C4=CC(=C(C=C4)Cl)O
Procedure, shortened: as §1

[6] = compound: C1=CC=C2C(=C1)C3=NNC4=CC=CC(=C43)C2=O
Procedure, shortened: as §1

[7] = compound: C1CCN(C1)C(=O)NC2=CC=CC(=C2)NC3=NC=C(C(=N3)NCCC4=CN=CN4)Br
Procedure, shortened: as §1

[8] = compound: C1CN(CCC1(CC2=CC=C(C=C2)Cl)N)C3=NC=NC4=C3C=CN4
Procedure, shortened: as §1

IRAK-1-4 Inhibitor I = compound: C1COCCN1CCN2C3=CC=CC=C3N=C2NC(=O)C4=CC(=CC=C4)[N+](=O)[O-] [IRAK-1-4 Inhibitor I]
Procedure, shortened: as §1

ibrutinib = compound: C=CC(=O)N1CCC[C@@H](n2nc(-c3ccc(Oc4ccccc4)cc3)c3c(N)ncnc32)C1 [ibrutinib]
Procedure, shortened: as §1

[9] = compound: CC(=O)c1cnc2ccc(-c3cc(Cl)c(O)c(Cl)c3)nc2c1N[C@H]1CC[C@H](CN(C)C)CC1
Procedure, shortened: as §1

ralimetinib = compound: CC(C)(C)Cn1c(N)nc2ccc(-c3[nH]c(C(C)(C)C)nc3-c3ccc(F)cc3)nc21 [ralimetinib]
Procedure, shortened: as §1

[10] = compound: CC(C)(O)CC(=O)NCCn1ccc2ncnc(Nc3ccc(Oc4cccc(C(F)(F)F)c4)c(Cl)c3)c21
Procedure, shortened: as §1

[11] = compound: CC(C)C1=C2N=C(C=C(N2N=C1)NCC3=CC=CC=C3)NCCCCCCN
Procedure, shortened: as §1

[12] = compound: CC1=C(C(CC(=O)N1)C2=CC=C(C=C2)C(F)(F)F)C(=O)NC3=C(C=C4C(=C3)C=NN4)F
Procedure, shortened: as §1

[13] = compound: CC1=C(C2=C(C=C1)C(=O)C3=CC=CC=C3N2CCCN)C
Procedure, shortened: as §1

[14] = compound: CC1=C(C=C(C=C1)NC(=O)C2=CC(=CC=C2)C(C)(C)C#N)NC3=CC4=C(C=C3)N=CN(C4=O)C
Procedure, shortened: as §1

[15] = compound: CC1=C(C=C(C=C1)NC(=O)C2=CC(=CC=C2)N(C)C)NC(=O)C3=CC=C(C=C3)O
Procedure, shortened: as §1

[16] = compound: CC1=CC=C(C=C1)SC2=C3C=C(SC3=CN=C2)C(=O)N
Procedure, shortened: as §1

Sequence of UniProt P14866 (P14866 whole entry, looked up): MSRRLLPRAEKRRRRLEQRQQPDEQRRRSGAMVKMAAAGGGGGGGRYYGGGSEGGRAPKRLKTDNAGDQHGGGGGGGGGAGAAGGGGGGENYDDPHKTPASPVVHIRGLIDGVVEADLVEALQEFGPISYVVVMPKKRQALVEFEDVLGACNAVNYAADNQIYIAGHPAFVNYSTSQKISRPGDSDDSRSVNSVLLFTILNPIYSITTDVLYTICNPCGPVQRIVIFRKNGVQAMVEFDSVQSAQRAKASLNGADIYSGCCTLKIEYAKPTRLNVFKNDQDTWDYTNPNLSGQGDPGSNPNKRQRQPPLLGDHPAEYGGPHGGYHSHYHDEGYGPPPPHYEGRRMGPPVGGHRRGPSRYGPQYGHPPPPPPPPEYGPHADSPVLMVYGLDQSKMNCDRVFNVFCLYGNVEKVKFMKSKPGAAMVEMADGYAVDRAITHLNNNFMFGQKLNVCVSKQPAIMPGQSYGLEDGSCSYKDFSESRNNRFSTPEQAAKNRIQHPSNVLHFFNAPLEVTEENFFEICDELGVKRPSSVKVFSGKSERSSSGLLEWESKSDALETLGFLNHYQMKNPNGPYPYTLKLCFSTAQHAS
Sequence of UniProt Q9H0C8 (Q9H0C8 whole entry, looked up): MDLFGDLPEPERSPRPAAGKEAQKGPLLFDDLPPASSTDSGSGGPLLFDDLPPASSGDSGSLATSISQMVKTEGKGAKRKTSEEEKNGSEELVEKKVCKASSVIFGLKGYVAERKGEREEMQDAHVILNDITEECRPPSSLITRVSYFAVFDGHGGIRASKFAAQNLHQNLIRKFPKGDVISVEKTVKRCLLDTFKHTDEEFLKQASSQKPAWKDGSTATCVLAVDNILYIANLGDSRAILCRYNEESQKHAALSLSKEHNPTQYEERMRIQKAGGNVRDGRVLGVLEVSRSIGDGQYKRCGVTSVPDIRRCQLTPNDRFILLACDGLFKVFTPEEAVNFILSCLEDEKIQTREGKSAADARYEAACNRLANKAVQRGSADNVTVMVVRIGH
Sequence of UniProt Q96SY0 (Q96SY0 whole entry, looked up): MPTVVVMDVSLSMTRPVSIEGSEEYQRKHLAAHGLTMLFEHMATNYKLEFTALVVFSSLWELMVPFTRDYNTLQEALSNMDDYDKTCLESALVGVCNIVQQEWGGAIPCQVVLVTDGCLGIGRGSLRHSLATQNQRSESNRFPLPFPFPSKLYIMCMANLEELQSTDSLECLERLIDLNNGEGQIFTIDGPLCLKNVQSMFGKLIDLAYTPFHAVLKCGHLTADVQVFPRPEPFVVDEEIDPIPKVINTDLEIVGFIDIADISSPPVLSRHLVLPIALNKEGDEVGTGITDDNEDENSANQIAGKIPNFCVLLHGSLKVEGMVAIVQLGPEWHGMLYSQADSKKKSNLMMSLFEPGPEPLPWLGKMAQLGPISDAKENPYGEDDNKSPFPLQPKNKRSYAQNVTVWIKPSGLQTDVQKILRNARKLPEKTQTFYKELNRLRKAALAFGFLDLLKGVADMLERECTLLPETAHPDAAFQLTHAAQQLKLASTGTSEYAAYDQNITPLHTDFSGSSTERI
Sequence of UniProt Q03013 (Q03013 whole entry, looked up): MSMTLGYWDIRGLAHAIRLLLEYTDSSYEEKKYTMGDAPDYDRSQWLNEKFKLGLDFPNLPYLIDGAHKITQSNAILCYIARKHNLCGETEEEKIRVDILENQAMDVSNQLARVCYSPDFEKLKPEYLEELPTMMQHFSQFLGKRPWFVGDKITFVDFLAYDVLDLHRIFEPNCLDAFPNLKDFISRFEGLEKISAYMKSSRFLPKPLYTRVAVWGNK
Sequence of UniProt Q92759 (Q92759 whole entry, looked up): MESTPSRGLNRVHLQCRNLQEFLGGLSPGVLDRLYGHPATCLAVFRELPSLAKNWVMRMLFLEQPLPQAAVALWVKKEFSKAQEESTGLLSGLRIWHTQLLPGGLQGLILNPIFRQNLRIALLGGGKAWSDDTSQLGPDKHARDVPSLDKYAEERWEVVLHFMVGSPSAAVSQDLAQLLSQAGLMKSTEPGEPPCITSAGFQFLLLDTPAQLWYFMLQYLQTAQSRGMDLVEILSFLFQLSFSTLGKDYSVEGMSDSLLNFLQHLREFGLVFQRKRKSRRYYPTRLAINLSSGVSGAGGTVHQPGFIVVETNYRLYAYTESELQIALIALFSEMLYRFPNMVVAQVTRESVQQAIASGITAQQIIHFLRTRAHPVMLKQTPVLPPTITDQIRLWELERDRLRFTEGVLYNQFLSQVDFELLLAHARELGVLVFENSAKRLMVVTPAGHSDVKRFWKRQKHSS
Sequence of UniProt Q6DN03 (Q6DN03 whole entry, looked up): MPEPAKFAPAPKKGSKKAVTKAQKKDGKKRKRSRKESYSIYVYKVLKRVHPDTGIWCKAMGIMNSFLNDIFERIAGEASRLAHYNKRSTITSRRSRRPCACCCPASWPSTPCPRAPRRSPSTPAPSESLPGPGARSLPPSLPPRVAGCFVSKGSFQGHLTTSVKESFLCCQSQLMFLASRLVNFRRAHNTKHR
Sequence of UniProt P55084 (P55084 whole entry, looked up): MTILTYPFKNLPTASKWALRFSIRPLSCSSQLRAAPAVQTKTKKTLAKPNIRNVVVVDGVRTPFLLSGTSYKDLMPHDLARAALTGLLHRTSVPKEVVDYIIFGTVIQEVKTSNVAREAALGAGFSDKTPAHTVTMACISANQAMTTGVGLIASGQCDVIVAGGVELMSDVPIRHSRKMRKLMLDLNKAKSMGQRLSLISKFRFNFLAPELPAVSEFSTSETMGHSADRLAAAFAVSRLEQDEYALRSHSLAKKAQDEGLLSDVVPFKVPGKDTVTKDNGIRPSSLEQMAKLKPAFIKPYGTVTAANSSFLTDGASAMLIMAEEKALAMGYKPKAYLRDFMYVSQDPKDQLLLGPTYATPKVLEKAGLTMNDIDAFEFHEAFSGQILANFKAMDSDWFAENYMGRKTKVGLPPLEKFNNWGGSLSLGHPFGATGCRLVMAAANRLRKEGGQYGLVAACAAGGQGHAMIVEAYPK
Sequence of UniProt P32780 (P32780 whole entry, looked up): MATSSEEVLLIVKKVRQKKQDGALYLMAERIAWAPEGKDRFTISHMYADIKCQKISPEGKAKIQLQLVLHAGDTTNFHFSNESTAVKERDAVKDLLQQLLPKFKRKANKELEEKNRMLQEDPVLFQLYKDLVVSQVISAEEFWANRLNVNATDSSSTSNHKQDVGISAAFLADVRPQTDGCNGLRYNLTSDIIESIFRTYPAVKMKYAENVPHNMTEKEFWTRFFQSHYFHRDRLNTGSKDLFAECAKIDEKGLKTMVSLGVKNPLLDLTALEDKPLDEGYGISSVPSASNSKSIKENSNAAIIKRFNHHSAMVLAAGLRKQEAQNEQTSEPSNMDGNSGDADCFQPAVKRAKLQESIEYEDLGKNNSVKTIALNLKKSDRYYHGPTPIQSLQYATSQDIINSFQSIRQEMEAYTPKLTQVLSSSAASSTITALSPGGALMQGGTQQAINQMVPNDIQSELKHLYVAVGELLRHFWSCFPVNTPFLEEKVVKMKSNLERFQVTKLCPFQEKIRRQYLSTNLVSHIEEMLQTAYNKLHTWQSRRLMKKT
Sequence of UniProt Q16836 (Q16836 whole entry, looked up): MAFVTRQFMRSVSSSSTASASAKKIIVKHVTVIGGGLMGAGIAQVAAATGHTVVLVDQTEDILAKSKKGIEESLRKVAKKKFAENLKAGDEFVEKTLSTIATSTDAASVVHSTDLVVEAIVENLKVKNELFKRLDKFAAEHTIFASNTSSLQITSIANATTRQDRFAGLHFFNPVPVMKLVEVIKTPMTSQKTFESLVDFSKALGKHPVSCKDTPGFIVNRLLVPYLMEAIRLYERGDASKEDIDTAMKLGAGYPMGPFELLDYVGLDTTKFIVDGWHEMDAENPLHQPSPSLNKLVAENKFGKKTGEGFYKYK
Sequence of UniProt Q9UBN7 (Q9UBN7 whole entry, looked up): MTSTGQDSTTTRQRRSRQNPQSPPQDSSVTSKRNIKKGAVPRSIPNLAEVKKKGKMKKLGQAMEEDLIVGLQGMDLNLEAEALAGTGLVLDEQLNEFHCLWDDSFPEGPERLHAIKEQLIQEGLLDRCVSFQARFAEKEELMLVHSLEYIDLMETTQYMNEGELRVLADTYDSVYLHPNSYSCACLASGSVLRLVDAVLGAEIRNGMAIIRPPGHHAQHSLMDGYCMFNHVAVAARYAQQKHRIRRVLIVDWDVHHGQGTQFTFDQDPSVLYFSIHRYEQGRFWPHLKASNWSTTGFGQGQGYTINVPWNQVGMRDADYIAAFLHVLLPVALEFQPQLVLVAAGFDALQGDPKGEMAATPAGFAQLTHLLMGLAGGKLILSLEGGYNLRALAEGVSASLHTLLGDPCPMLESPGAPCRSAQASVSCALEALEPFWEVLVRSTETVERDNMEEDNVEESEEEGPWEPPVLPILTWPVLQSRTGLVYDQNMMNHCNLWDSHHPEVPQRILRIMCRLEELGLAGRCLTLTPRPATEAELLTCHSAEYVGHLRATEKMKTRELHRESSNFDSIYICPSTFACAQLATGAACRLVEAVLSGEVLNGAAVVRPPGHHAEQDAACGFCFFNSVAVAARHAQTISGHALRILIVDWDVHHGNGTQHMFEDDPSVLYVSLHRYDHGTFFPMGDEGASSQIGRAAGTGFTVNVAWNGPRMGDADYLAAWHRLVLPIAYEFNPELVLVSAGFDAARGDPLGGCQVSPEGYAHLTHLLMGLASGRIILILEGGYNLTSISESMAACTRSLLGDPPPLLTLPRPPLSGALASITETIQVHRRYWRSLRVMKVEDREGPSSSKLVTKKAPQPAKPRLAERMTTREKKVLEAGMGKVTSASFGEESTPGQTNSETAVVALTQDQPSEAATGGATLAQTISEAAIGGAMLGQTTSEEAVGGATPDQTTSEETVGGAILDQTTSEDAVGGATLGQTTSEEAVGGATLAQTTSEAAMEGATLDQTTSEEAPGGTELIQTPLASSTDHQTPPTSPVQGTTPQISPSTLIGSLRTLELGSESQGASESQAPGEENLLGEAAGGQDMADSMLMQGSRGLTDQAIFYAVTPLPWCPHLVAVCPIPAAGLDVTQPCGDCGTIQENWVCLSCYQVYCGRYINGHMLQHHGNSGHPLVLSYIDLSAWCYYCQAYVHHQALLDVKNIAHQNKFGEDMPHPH

Target	log2 fold change (erlotinib)	log2 fold change [1]	log2 fold change [2]	log2 fold change [3]	log2 fold change [4]	log2 fold change [5]	log2 fold change [6]	log2 fold change [7]	log2 fold change [8]	log2 fold change (IRAK-1-4 Inhibitor I)	log2 fold change (ibrutinib)	log2 fold change [9]	log2 fold change (ralimetinib)	log2 fold change [10]	log2 fold change [11]	log2 fold change [12]	log2 fold change [13]	log2 fold change [14]	log2 fold change [15]	log2 fold change [16]
HADH isoform 2 (UniProt Q16836)	-0.052	0.065	0.023	0.08	-0.03	0.003	-0.015	-0.015	-0.028	0.008	-0.004	0.02	-0.023	-0.011	-0.036	0.013	-0.045	-0.039	0.028	0.004
GTF2H4 (UniProt Q92759)	-0.013	-0.049	-0.013	0.037	-0.059	-0.001	0.141	0.056	-0.004	-0.044	0.039	0.003	0.058	-0.006	0.021	0.054	-0.014	-0.015	0.052	0.037
GTF2H1 (UniProt P32780)	0.044	0.008	0.012	-0.032	-0.011	0.003	-0.013	0.029	-0.005	-0.019	0.023	0.023	0.026	0.003	-0.005	0.036	-0.022	0.001	0.054	0.015
GOLPH3 (UniProt Q9H4A6)	0.022	-0.041	-0.075	0.017	0.012	0.004	0.019	-0.008	-0.02	0.035	0.024	0	0.034	-0.019	0.043	-0.023	0.001	-0.02	-0.023	0.004
ILKAP (UniProt Q9H0C8)	-0.042	-0.01	-0.007	0.027	-0.021	-0.005	0.015	-0.022	-0.043	0.004	-0.018	0	-0.007	0.031	-0.032	0.007	0.037	-0.016	0	-0.002
HDAC6 (UniProt Q9UBN7)	-0.025	-0.002	-0.025	-0.006	-0.014	-0.042	-0.034	-0.001	-0.023	0.008	-0.051	0.003	-0.024	-0.041	-0.014	-0.036	-0.002	0.008	-0.01	0.01
GSTM4 (UniProt Q03013)	0.006	-0.044	-0.073	-0.026	0.141	0.046	-0.025	-0.109	-0.025	-0.064	-0.139	-0.006	-0.013	-0.051	-0.079	0.096	0.037	-0.136	-0.027	0.042
GPR108 (UniProt Q9NPR9)	0.035	0.022	0	0.066	0.015	0.056	-0.028	-0.015	0.03	-0.026	-0.017	-0.063	0.001	-0.024	-0.08	0.039	0.049	0.027	-0.062	-0.004
HNRNPL (UniProt P14866)	0.054	0.073	0.022	-0.007	0.013	0.033	-0.041	-0.017	-0.003	0.014	-0.015	0.012	0.047	0.046	0.051	0	0.021	0.001	0.058	0.032
HADHB (UniProt P55084)	-0.108	-0.039	0.367 (active)	-0.036	-0.128	-0.029	0.011	-0.066	0.062	0.025	0.086	-0.05	0.002	0.104	-0.024	-0.046	0.028	0.062	-0.03	0.077
INTS14 (UniProt Q96SY0)	0.007	-0.13	0.025	0.008	-0.012	-0.001	0.018	-0.01	0	0.006	-0.006	-0.008	0.023	-0.012	-0.048	-0.003	-0.029	-0.004	0.006	-0.01
HERC2 (UniProt O95714)	0.014	0.174	0.115	0.007	0.01	0.042	-0.061	-0.016	-0.001	-0.033	0.001	0.053	0.002	0.02	0.082	0.028	-0.063	0.021	0.041	0.015
HIST2H2BC (UniProt Q6DN03)	-0.036	0.144	0.001	0.006	0.061	0.007	-0.012	0.043	0.04	-0.028	0.003	-0.052	-0.013	0.003	-0.055	0.066	0.029	-0.001	0.032	0.031
IRAK4 (UniProt Q9NWZ3)	-0.03	-0.071	-0.037	-0.019	0.037	0.015	0.223	0.3 (active)	-0.037	0.006	0	0.195	0	-0.018	-0.01	-0.018	-0.011	-0.018	0.008	-0.041
HNRNPUL2 (UniProt Q1KMD3)	-0.006	-0.002	0.02	-0.004	-0.035	-0.006	-0.014	-0.001	-0.022	-0.003	-0.019	-0.674 (active)	-0.018	-0.02	0.021	-0.022	-0.03	0.011	0.032	0
GMDS (UniProt O60547)	0.017	0.005	0.029	-0.054	-0.012	-0.023	-0.043	0.019	0.036	0.01	0.042	-0.018	0.025	0.01	-0.023	0.031	0.022	0.027	0.008	0.015
